High-throughput results deposited in PubChem by National Center for Advancing Translational Sciences (NCATS).
TGFb SMAD3 inh – inhibitors of TGF-b signaling; HepG2 CAGA-GFP TGF-b/SMAD3 reporter, GFP fluorescence, 18 h; TGF-beta stimulated, 500 pg/mL final; Potency, µM (doses to about 46.1 µM), inactives show at the highest dose activity, negative = inhibition, most hits filed as inhibitors; 410,000 compounds, 1.2% hits; note: potency is the fitted concentration of half-maximal effect; % is set by controls: 0 for no effect and ±100 for the full control effect; nearly all actives have a fitted effect of over 65% in size
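Per well, imaged GFP fluorescence of HEPG2 CAGA-GFP cells gives the signal; cells get compound, then TGF-beta (500 pg/mL final), 18 h at 37 degrees C; %Activity versus -TGF-beta and +DMSO controls.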
HepG2 tox – HepG2 cytotoxicity, counter-screen for TGF-b inhibitors. HepG2 CAGA-GFP viability, ATP luminescence, 18 h. AID 588856. Potency, µM (top dose mostly 46.1 µM), inactives show at the highest dose activity change, negative = cytotoxicity, usual class: cytotoxic. 410,000 compounds, 0.76% hits; note: potency is the fitted concentration of half-maximal effect
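HepG2 CAGA-GFP cells (1000/well, DMEM with 1% FBS) received compound, then TGF-beta at 500 pg/mL final, and were incubated 18 hours at 37 degrees C. Viability was read by CellTiter-Glo luminescence. Media-only wells were set as complete cell-killing and DMSO as no toxicity.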
S2 tox – viability counter-screen for ATXN expression inhibitors. S2 cells (HEK-293 line with an ATXN2-luciferase reporter) viability, CellTiter-Fluor protease fluorescence, 24 h. Potency, µM (doses to about 56.7 µM), most hits filed as cytotoxic. 400,000 compounds, 0.49% hits; note: potency is the fitted concentration of half-maximal effect; nearly all actives have a fitted effect of over 40% in size
ATXN2 expr inh – reduces ATXN2 reporter expression in HEK-293 cells; Potency, µM (highest dose often 57 µM), inactives show top-dose activity change, negative = inhibition, hits mostly inhibitors; HEK-293 ATXN2-luciferase reporter, luminescence, 24 h; 360,000 compounds, 0.72% hits; note: potency is the fitted concentration of half-maximal effect; % is set by controls: 0 for no effect and ±100 for the full control effect; nearly all actives have a fitted effect of over 55% in size
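qHTS (up to 57 uM final) was run with 24 h compound exposure of reporter cells at 37 °C. Each well was multiplexed: SteadyGlo luminescence measured ATXN2-luciferase expression after a fluorogenic Gly-Phe-AFC viability readout (25 uM final).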
DRD3 agonist – agonists of human D3 dopamine receptor. D3R DiscoveRx beta-arrestin cells, luminescence, 90 min. 410,000 compounds, 0.58% hits. max activation, %. AID 652048; in the data active = max activation above about 30%; note: 0% is about no effect
Target sequence (P35462 whole entry, looked up): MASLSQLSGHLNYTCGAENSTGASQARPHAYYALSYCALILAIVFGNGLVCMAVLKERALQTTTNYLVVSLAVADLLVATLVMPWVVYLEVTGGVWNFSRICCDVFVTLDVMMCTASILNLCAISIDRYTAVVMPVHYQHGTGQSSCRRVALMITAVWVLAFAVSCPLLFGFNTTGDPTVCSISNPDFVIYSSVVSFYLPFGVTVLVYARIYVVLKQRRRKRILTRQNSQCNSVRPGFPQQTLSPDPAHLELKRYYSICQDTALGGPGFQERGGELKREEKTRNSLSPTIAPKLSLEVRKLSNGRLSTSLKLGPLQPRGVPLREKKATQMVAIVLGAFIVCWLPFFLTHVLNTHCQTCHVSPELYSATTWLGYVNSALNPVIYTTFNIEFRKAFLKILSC
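Agonist-mode cell screen: cells plated at 1500/well and incubated overnight at 37 °C, then exposed to library compounds for 90 min at 37 °C. Detection reagent was added for 30–60 min at room temperature, and luminescence was read.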
D3 antag – blocks the human D3 dopamine receptor; P35462; D3R cells, DiscoveRx beta-arrestin luminescence, antagonist mode; stronger effect = lower value; max response, negative = inhibition, %; 360,000 compounds, 2.5% hits; AID 652054; in the data active = max response below about -50%; inconclusive = no clear call, values can overlap the other calls; note: % is set by controls: 0 for no effect and ±100 for the full control effect
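Cells expressing the human receptor were seeded at 1500 cells/well, incubated overnight at 37 degrees C in 5% CO2, then exposed to library compounds with dopamine controls for 90 minutes at 37 degrees C before luminescent detection.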
Active calls of the source: *; i = inactive; ? = inconclusive; . = not tested or not shown; ! = not confirmed by another sample. In the library only some 4.8% were active in any assay of this set; here they are far more common. Unless noted, calls come from the whole dose curve; as a rule, active = well fitted curve in the direction sought with a large enough effect; inconclusive = small, poorly fitted or top-dose-only effect, or another doubt; inactive = no such curve, though single readings can be large; an effect the other way counts as inactive or inconclusive.

SMILES | TGFb SMAD3 inh | HepG2 tox | S2 tox | ATXN2 expr inh | DRD3 agonist | D3 antag
CCOc1cccc(CN2CCN(c3cccc(C(F)(F)F)c3)CC2)c1O | 8% | -7% | i | -29% | -60 | -96*
O=C(COc1ccccc1)NCc1ccccc1 | 0% | 11% | i | 13% | -2 | 4
O=C(N/N=C/c1cc([N+](=O)[O-])ccc1O)c1ccc2c(c1)OCCO2 | -11% | -13% | . | ? | -14 | -64*
COc1ccc(NC(=O)C2Cc3c(-c4ccc(Cl)cc4)ccnc3O2)cn1 (stereo unspecified) | 5% | 1% | 3.5µM* | ? | 3 | 0
Cc1cc(NC(=O)c2cncc(Br)c2)ccc1NC(=O)c1cc2ccccc2o1 | -14% | -24% | 16µM* | ? | 3 | -25
COc1ccc(C(=O)c2oc3ccccc3c2NC(=O)c2nc(SC)ncc2Cl)cc1Cl | -2% | 3% | i | 5% | 7 | .
CCCCc1c(-c2ccccc2)ncn1CCc1ccccc1OC | . | . | . | ? | 6 | 54
Cc1onc(-c2ccc3c(c2)OCO3)c1-c1ccc2[nH]ccc2c1 | 13µM* | -13% | ? | -23% | -37 | 0
CCOc1cc(S(=O)(=O)N(Cc2ccccc2)Cc2ccccc2)c(OCC)cc1-n1cnnn1 | -24% | -1% | i | 7% | -3 | -63*
Cc1cc(C)c(/C=C/c2onc(C)c2S(=O)(=O)N2CCC(C(=O)N3CCN(c4ccccc4)CC3)CC2)c(C)c1 | 3% | -3% | . | . | 3 | .
c1ccc(-c2c(-c3ccccc3)n(Cc3ccco3)c3ncnc(NCCCn4ccnc4)c23)cc1 | ? | 20µM* | . | ? | 3 | -95*
CCCCC[C@H]1CN(Cc2ccccc2)C(=O)[C@@H]1CC(=O)NCc1ccc(OC)cc1 | 10µM* | -3% | i | -15% | 9 | 16
O=C(/C=C/c1ccc([N+](=O)[O-])cc1)Nc1ncc([N+](=O)[O-])s1 | 13µM* | -27% | ? | . | 1 | 14
CCS(=O)(=O)c1nc(S(=O)(=O)c2ccc(Cl)cc2)c(N2CCCC2)s1 | -2% | 3% | i | . | 0 | 4
O=C(C1=C(O)C(=O)N(CCN2CCOCC2)C1c1cccc([N+](=O)[O-])c1)c1cccs1 (stereo unspecified) | -13% | 4% | i | -9% | -9 | ?
COc1ccccc1Cn1c(=S)[nH]c2cc(C(=O)N3CCN(c4ccccc4OC)CC3)ccc2c1=O | 0% | 13% | i | . | 0 | 12
CCOc1ccc(CCNC(=O)c2ccc3c(c2)c(C)c(C)n3Cc2ccccc2)cc1OCC | ? | -31% | . | . | 3 | .
CCCCOc1cccc(C2c3c(-c4cc(C)ccc4O)n[nH]c3C(=O)N2CCOC)c1 (stereo unspecified) | ? | -110% | ? | ? | 42* | .
O=[N+]([O-])c1ccc(O)c(C(C#Cc2ccccc2)N2CCOCC2)c1 (stereo unspecified) | 13µM* | -4% | i | 23% | 1 | 7
COc1ccc(C(=O)Cn2c(C(=O)/C=C/c3ccccc3)nc3ccccc32)cc1 | 2% | -50% | ? | 22µM* | -9 | ?
O=C(CSCC(=O)Nc1ccccc1)N/N=C/c1c(O)ccc2ccccc12 | 9% | -25% | i | 3.2µM* | 2 | -20
Cn1cnc2c(=O)oc3ccc(S(=O)(=O)N4CCN(c5cccc(Cl)c5)CC4)cc3c21 | 2% | 1% | i | 3% | -12 | .
O=C(Cc1ccc(Cl)cc1)NN1C(=O)c2ccccc2C1=O | -15% | 2% | i | 1% | 6 | 1
O=S(=O)(c1ccc(-c2csc(=Nc3ccc(OC(F)(F)Cl)cc3)n2CCCO)cc1)N1CCCC1 | 3.5µM* | -41% | . | . | -2 | .
O=C(CN1CCN(c2ccc(Cl)cc2)CC1)Nc1ccc(Cl)c(C(F)(F)F)c1 | 10µM* | -40% | ? | ? | 6 | .
SMILES | TGFb SMAD3 inh | HepG2 tox | S2 tox | ATXN2 expr inh | DRD3 agonist | D3 antag
COc1ccc(C)cc1NC(=O)CCS(=O)(=O)c1cc2c3c(c1)CCN3C(=O)CC2 | -5% | 3% | i | 1% | 6 | .
COc1cccc(/C=C/c2ccc3cccc(O)c3n2)c1OC | ? | -30% | . | . | -20 | -160*
OC(COCC(F)(F)C(F)(F)C(F)(F)C(F)F)Cn1c2ccccc2c2ccccc21 (stereo unspecified) | ? | 18µM* | ? | ? | -3 | ?
CC1(Oc2cnc(Cl)c3ccccc23)CCN(Cc2ccc(-c3ccccn3)cc2)C1 (stereo unspecified) | -12% | -28% | i | -6% | -2 | 0
COc1cccc(CNS(=O)(=O)c2ccc3[nH]c4c(c3c2)CCCCC4)c1 | ? | 22µM* | ? | ? | -11 | .
C=CCN1CCc2c(cc(O)c(O)c2Cl)C(c2ccccc2)C1 (stereo unspecified) | -38% | -10% | ? | ? | 97* | 0
Cc1ccccc1C(=O)Nc1cccc(OCc2cc(=O)n3c4c(sc3n2)CCCC4)c1 | 6% | -5% | i | 0% | 0 | .
c1csc(C2Nc3cccc4cccc(c34)N2)c1 | 0% | 0% | i | -10% | -2 | -70*
CCOC(=O)c1cc(-c2ccccc2)n(-c2cccc(C(=O)Nc3ccc(OC)cc3)c2)c1C | 0% | -18% | . | . | -1 | .
O=C(CCN1C(=O)S/C(=C\c2ccccc2)C1=O)N1CCCCC1 | 1% | -11% | i | 29% | 6 | 6
Cc1ccc(C)c(N2CCN(C(=O)c3cc4ccc5cccnc5c4[nH]3)CC2)c1 | 16µM* | -23% | . | . | 1 | .
N#C/C(=C/c1ccc(N2CCCCCC2)o1)c1cccc(F)c1 | 64% | -16% | i | 58% | -22 | -61*
CCOC(=O)c1c(C)nc2c(c1-c1ccccc1)C(=O)c1ccccc1-2 | -18% | -8% | i | -5% | 41* | 42
Cc1ccc(Cl)cc1N1CCN(S(=O)(=O)c2ccc3[nH]c4c(c3c2)CCCCC4)CC1 | -28% | -29% | i | -1% | 2 | .
CCOC(=O)c1c(NC(C)=O)c2c3c(sc2n1Cc1nc(-c2ccccc2OCC)oc1C)CCCC3 | . | 9% | . | . | -7 | .
COc1cc(NC(=O)c2cc([N+](=O)[O-])ccc2NC(=O)CNC2CCCCC2)cc(OC)c1 | -28% | -1% | i | -12% | -9 | 6
N#CCCN(Cc1cccnc1)S(=O)(=O)c1ccc(S(=O)(=O)NC2CCCCC2)cc1 | 13% | 1% | i | -1% | 4 | 17
C#CCOCCOCCOCCNc1nc(N2CCN(C(=O)[C@H]([C@@H](C)CC)n3cc([C@@H](N)Cc4ccc(O)cc4)nn3)CC2)nc(N2CCN(C(=O)[C@H](Cc3cc4ccccc4[nH]3)n3cc([C@@H](N)CC(C)C)nn3)CC2)n1 | ? | -4% | ? | -18% | -10 | -50*
